Experimental data taken from PubChem BioAssay AID1489 (National Center for Advancing Translational Sciences (NCATS), 2009).
Records with an inconclusive call do not appear. The source made the active and inactive calls. The call rests on the fitted dose curve; in most records, active means well fitted antagonist curve with a large enough effect in the main read-out, with a control signal flat; inconclusive means small, poorly fitted or top-dose-only effect; inactive means no such curve, though single readings can be large or run the other way.

The molecules below were run against Neuropeptide S receptor (Homo sapiens) (UniProt Q6W5P4) (assay: Confirmation Concentration-Response Assay for Antagonists of the Neuropeptide S Receptor: Calcium Signal Transduction). Settings: CHO-NPSR cells, NPS-induced calcium flux, FDSS; series mostly up to 19.3 µM.
From the text: NIH Chemical Genomics Center [NCGC] NIH Molecular Libraries Probe Production centers Network [MLPCN] MLPCN Grant: X01-DA026210-01 Assay Submitter (PI): Heilig, Markus Alexander NCGC Assay Overview: Neuropeptide S receptor (NPSR), previously known as GPR154, is a recently de-orphanized G protein coupled receptor. Its endogenous ligand is the 20 amino acids peptide Neuropeptide S (NPS). […] NPS and its receptor are found in various tissues. Specifically they are highly expressed in brain areas that have been implicated in modulation of arousal, stress and anxiety. Central administration of NPS in mice produces an unusual profile of activity by inducing wakefulness and arousal, while at the same time suppressing anxiety. Therefore, NPSR may represent a novel drug target for the treatment of sleep and anxiety disorders. To identify NPSR antagonists, we developed a cell-based assay with transfected NPS receptor. NPS can stimulate the production of cAMP as well as release intracellular calcium in Chinese hamster ovary cells stably expressing NPS receptor. This change in intracellular calcium can be detected using a calcium indicator dye on a calcium imaging plate reader system (FDSS).
NCGC Assay Protocol Summary: A Chinese hamster ovary (CHO) cell line stably expressing the NPS receptor (CHO-NPSR) was obtained from Dr. Heilig lab at NIAAA and maintained in F-12 Kaighn's media (Invitrogen, Carlsbad, CA, 21127) supplemented with 10 % FBS, 100 units/ml penicillin, 100 ug/ml streptomycin and 250 ug/ml geneticin at 37C, 5% CO2 in a humidified atmosphere. Before the assay, aliquots of cells were frozen and stored at -135C. The assay was performed on a FDSS-7000 kinetic plate reader in 1536-well format. For both agonist (1-220s) and antagonist (221-400s) phases, the maximums of kinetic fluorescence responses were converted separately into text files using the instrument's software data export utility. Data for agonist response were normalized to the controls for basal activity (DMSO only) and 100% activation (NPS). […] AC50 values were determined from concentration-response data modeled with the standard Hill equation. NPS 1536-well FDSS assay protocol: (1) Frozen CHO-NPSR cells were thaw, washed once with fresh media and resuspended in F-12 Kaighn's media supplemented with 10 % FBS, 100 units/ml penicillin and 100 ug/ml streptomycin. Cells were plated at 3 ul/well (1200 cells) to black, clear-bottom, tissue-culture treated 1536-well plates, and then cultured at 37C, 5 % CO2 for 16 to 30 hours. (2) Add 3 ul of calcium dye (from High Performance PBX Calcium Assay Kit, BD Biosciences). The calcium dye was prepared according to the manufactory's instruction. (3) Incubation at 37C, 5 % CO2 for 60 to 120 min. (4) Load plates to FDSS-7000. The following steps were performed on FDSS-7000. (5) Record fluorescent background (Ex 480 nm, Em 520-560 nm) for 10 s. (6) Add 23 nl/well of compound in DMSO solution. The final titration for each compound was between 0.6 nM and 46 uM. Record agonist response for 210 s. (7) Add 2 ul of stimulation reagent (1X HBSS buffer, 0.1% BSA, 60 nM NPS). Record antagonist response for 140 s. Keywords: MLSMR, MLPCN, NIH Roadmap, qHTS, NCGC, NPS, Neuropeptide S Antagonists

Chain of Neuropeptide S receptor (Homo sapiens) (Q6W5P4 whole entry, looked up): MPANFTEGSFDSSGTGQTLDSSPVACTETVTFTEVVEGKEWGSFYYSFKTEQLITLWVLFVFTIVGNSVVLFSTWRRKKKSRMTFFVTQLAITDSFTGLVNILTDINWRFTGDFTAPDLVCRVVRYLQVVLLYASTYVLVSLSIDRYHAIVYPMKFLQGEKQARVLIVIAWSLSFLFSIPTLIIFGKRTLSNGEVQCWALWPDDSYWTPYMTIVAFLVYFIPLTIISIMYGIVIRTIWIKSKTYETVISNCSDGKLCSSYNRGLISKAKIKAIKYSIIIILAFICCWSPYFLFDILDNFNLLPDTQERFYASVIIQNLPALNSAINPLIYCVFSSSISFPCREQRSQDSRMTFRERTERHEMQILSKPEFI

Potency, inactive:
O=C(O)C1CCN(c2nc(-c3ccccc3)nc3c2oc2ccccc23)CC1, Cc1ccc(Nc2cc(C)nn2-c2nc(C)cc(C)n2)cc1, O=C(N1CCOCC1)C1(c2ccc(Cl)cc2)CCCC1, CCCCOc1ccc(OCCCN2CCOCC2)cc1, CN(C)c1ccc(N2CN=C3SCC(=O)N3C2)cc1, NC(=O)OCC(COC(N)=O)c1ccccc1, C(=N\Nc1nc(-c2ccccn2)nc2ccccc12)/c1ccccc1, O=C(O)CCCCCNc1nc(=S)[nH]c2ccccc12, O=C(c1ccccc1-c1nc2ccccc2[nH]1)N1CCCCC1, NC(=S)N/N=C/c1ncc(C(F)(F)F)cc1Cl, CCc1ccc2oc(-c3cc(N)cc(C)c3O)nc2c1, CCn1cc(C(=O)NCC2CCCO2)c(=O)c2cc(S(=O)(=O)N3CCCCCC3)ccc21 (stereo not given), Cc1cc2nc3ccc(=[N+](C)C)cc-3sc2cc1N, Cc1ccc2nc3ccc(N4CCCCCCC4)nn3c(=O)c2c1, CC1(C)O[C@@H]2C[C@H]3[C@@H]4C[C@H](F)C5=CC(=O)CC[C@]5(C)[C@H]4[C@@H](O)C[C@]3(C)[C@]2(C(=O)CO)O1, O=C(/C=C/c1ccco1)NC(=S)Nc1nc(-c2ccc3ccccc3c2)cs1, CN(C)c1nc(=Nc2cccc(Cl)c2)ss1, Oc1ccc(N=Nc2nccs2)c(O)c1, C=CCOc1c(Cl)cc(CNc2ccc(N(C)C)cc2)cc1OC, C=CCNC(=O)/C(C#N)=C/c1cn(-c2ccccc2)nc1-c1ccc(OC)c([N+](=O)[O-])c1, Cc1cccc(-c2nnc(SCc3cc(=O)[nH]c4ccccc34)n2C)c1, CC(=O)n1nc2nc(C)cc(C)c2c1N, CN(C)c1ccc(N=Cc2ccco2)cc1, Cc1oc2c(c1C(=O)NCc1cccnc1)C(=O)c1ccccc1C2=O, O=C(NCCCN1CCOCC1)c1cc2c(=O)[nH]c3ccccc3c2s1, CC(=O)c1sc(-c2ccccc2)cc1NS(=O)(=O)c1ccccc1, Cn1c(C(=O)NCCN2CCc3ccccc3C2)cc2c(=O)[nH]c3ccccc3c21, CCN(CC)S(=O)(=O)c1ccc2c(c1)nc(SC(C)C(N)=O)n2-c1ccc(OC)cc1 (stereo not given), N#CC(C#N)=c1ccc2c(c1)NC1(CCCCC1)N=2, CCC(C)n1c(=O)c(C(=O)Nc2ccccc2S(N)(=O)=O)c(O)c2ccccc21 (stereo not given), COc1ccccc1-c1nnc(SC2CCc3ccccc3NC2=O)s1 (stereo not given), COC(=O)c1ccc(C(=O)OC)c(NC(=O)CSc2cccc[n+]2[O-])c1

Potency, active:
COc1cccc2sc(Nc3nc(-c4ccccn4)cs3)nc12 3.16 µM, CS(=O)(=O)c1nc(-c2ccccc2)cc(C(F)(F)F)n1 7.94 µM, O=C(COC(=O)c1ccccc1C(=O)c1ccc(Cl)c([N+](=O)[O-])c1)NC1CCCCCC1 4.47 µM, Cc1ccc(-c2ccc(/C=C3\C(=O)ON=C3c3ccccc3)o2)c([N+](=O)[O-])c1 2.82 µM, COc1ccc(-c2cc(N)n(S(=O)(=O)c3c(F)c(F)c(F)c(F)c3F)n2)cc1OC 7.08 µM, CC1CCCCN1S(=O)(=O)c1ccc(C(=O)Nc2sccc2C(N)=O)cc1 (stereo not given) 12.6 µM, CC(=O)c1sc(N/N=C\c2ccccc2O)nc1C 1.12 µM, CCOC(=O)C1CCCN(c2ncnc3c2oc2ccccc23)C1 (stereo not given) 12.6 µM
